This passage reports inhibition results from PubChem BioAssay AID1566 (Sanford-Burnham Center for Chemical Genomics, 2009).

The whole screen tested about 290,000 compounds, of which about 1,800 (0.62%) were called active. The list comes from a sample in which actives are over-represented; it also holds similar structures and randomly drawn compounds. Unmarked numbers belong to inactive results. No stated cut-off is given here; in the data, active means inhibition above about 50%; inactive means the rest.

This assay is described as follows: inhibition of NOD2-driven NF-kB reporter – cell-based, luminescence, uHTS, HEK293 (AID 1566). The note with it: HEK293 NOD2/NF-kB luciferase reporter, at 4 µM, hits give high values. (A reporter such as luciferase makes a cellular process visible.)
One may read the inhibition as the relative decrease from the control value, in per cent. `CCOC(=O)c1c(C)n(C)c2ccc(OCC(O)CN3CCN(C)CC3)cc12` (stereo not drawn): the inhibition was -0.5%.

For the compound `CCC(C(=O)NCCCN1CCCCCC1)n1nc(C)c2sc3ccccc3c2c1=O` (stereo not drawn), the inhibition was -40.3%.

Turning to `Cc1ccc(OCC(=O)c2cc(C)n(C)c2C)c([N+](=O)[O-])n1`, the inhibition is 32.9%.

In the case of `CCOc1ccc(CN(C(=O)c2oc3ccccc3c2C)C2CCS(=O)(=O)C2)cc1` (stereo not drawn), the inhibition is -8.4%.

With `Cc1ccc(NC(=O)Nc2cnc3ccccc3c2)cc1`, the inhibition is -175%.

In the case of `Cc1ccc(NC(=O)c2cc3ccccc3oc2=O)cc1S(=O)(=O)N(C)C`, the inhibition was 85.6% (active).

As for `CC(=O)c1sc(NC(=O)C2(F)C(F)(F)C(F)(F)C(F)(F)C(F)(F)C2(F)F)nc1C`, the inhibition is 55.2% (active).

On to `Cc1ccc(S(=O)(=O)C(C#N)c2nc3ccccc3nc2N2CCCCC2)cc1` (stereo not drawn), for which the inhibition is 7.4%.

Take `Cc1ccc(C(=O)Nc2cc3ccccc3oc2=O)cc1`: the inhibition was 69.7% (active).

Take `CC(NS(=O)(=O)c1ccc(Cl)cc1)C(=O)N1CCOCC1` (stereo not drawn): the inhibition was -4.3%.

On to `COc1ccc(-c2nn(-c3ccccc3)cc2/C=N/N2C(=O)CSC2=S)cc1`, for which the inhibition was 51.5% (active).

For the compound `Cc1ccc(NS(=O)(=O)c2cc(NC(=O)c3cc(=O)[nH]c(=O)[nH]3)ccc2Cl)c(C)c1`, the inhibition is 22.6%.

On to `c1ccc(-c2csc3nnc(SCc4ccc5c(c4)OCCO5)n23)cc1`, for which the inhibition was 33.7%.

For the compound `CCn1c(SCC(=O)Nc2nc(-c3ccc(C)cc3)cs2)nnc1-c1ccccc1`, the inhibition is 29%.

Turning to `COc1ccccc1CNC(=O)c1cn(C)c2ccc(S(=O)(=O)N3CCCCC3)cc2c1=O`, the inhibition is -7.1%.

`CCn1c(C)c(C(C)=O)c(N2CCN(c3ccc(OC)cc3)CC2)nc1=S`: the inhibition is 12.6%.

As for `Cc1sc2ncnc(NCC(O)c3ccc([N+](=O)[O-])cc3)c2c1C` (stereo not drawn), the inhibition is 51.7% (active).

`Cc1n[nH]c(=O)nc1NC1CCCCC1`: the inhibition is 3%.

Regarding `CCOc1ccc(C(=O)N/N=C(\c2ccccc2)c2ccccn2)cc1`, the inhibition was -82%.

With `CCOC(=O)c1ccc(Nc2nc(N3CCOCC3)nc(N3CCOCC3)n2)cc1`, the inhibition is -7.2%.

As to `COc1ccc(NC(=O)c2cc3ccccc3cc2OC)cc1`, the inhibition is -18.7%.

In the case of `O=C(O)c1cc(-c2ccc(N3CCOCC3)cc2)nn1-c1ccccc1Cl`, the inhibition is 3.2%.

For `O=[N+]([O-])c1ccc(CSc2nnc(Cc3ccccc3)o2)cc1`, the inhibition is 1.1%.

As for `O=[N+]([O-])c1ccc(-c2cnc3ccccc3n2)cc1`, the inhibition is -35.5%.

On to `C=CCOc1ccc(/C=C2\C(=N)N3N=C(S(=O)(=O)CC)SC3=NC2=O)cc1OC`, for which the inhibition is 28.5%.

`O=C(O)CC(NC(=O)c1cccc([N+](=O)[O-])c1)c1ccc2c(c1)OCO2` (stereo not drawn): the inhibition is 14.8%.

With `CCN(CC)S(=O)(=O)c1ccc2nnn(O)c2c1`, the inhibition is -3.6%.

For the compound `CCOC(=O)c1c(N)sc(C(=O)N(CC)CC)c1C`, the inhibition is 2.6%.

As to `O=C(CCNC(=O)c1ccco1)Nc1ccccc1N1CCOCC1`, the inhibition was -4.7%.

In the case of `Cc1ccc(NC(=O)CSc2ccc3c(c2)OCCO3)c(O)c1`, the inhibition was 54.3% (active).

`COc1cc(/C=N\n2cnnc2)ccc1OCC(=O)Nc1ccc(C)cc1`: the inhibition was 12.5%.

For `Cc1cc(C)nc(N(C#N)Cc2cccc([N+](=O)[O-])c2)n1`, the inhibition was 15.2%.

Take `O=C(N/N=C/c1cccc(O)c1)C(=O)N1CCCCCC1`: the inhibition was 8.2%.

As to `CCCC(C(=O)NC1CCCC1)N(CC1CCCO1)C(=O)c1snc(C(N)=O)c1N` (stereo not drawn), the inhibition was -7.3%.

For the compound `COc1ccccc1CNC(=O)CCc1nnc2ccc(NCCCN3CCCC3=O)nn12`, the inhibition was 12.8%.

On to `CSc1ccc(C(=O)C2CCCN(C(=O)CCc3cnn(C)c3)C2)cc1` (stereo not drawn), for which the inhibition was 11%.

As for `CC(=O)Nc1cc2c(=O)n(Cc3ccccc3)c(C)nc2cc1N1CCOCC1`, the inhibition is 9.5%.

For the compound `Cc1ccc2nc(NC(=O)CSCC(=O)OCC(=O)c3ccccc3)sc2c1`, the inhibition was 51.5% (active).

As to `O=[N+]([O-])c1ccc(C2OCCO2)cc1CS(=O)(=O)c1ccccc1`, the inhibition is -3.4%.

`COc1ccc(COC(=O)C2=C(C)NC(=O)NC2c2ccc(OC)cc2)cc1` (stereo not drawn): the inhibition was 17.9%.

On to `CCCN(CCC)c1ncnc2c1cnn2-c1ccc(OC)cc1`, for which the inhibition was -123%.

Consider `COC(=O)N/N=C/c1ccc([N+](=O)[O-])o1`, for which the inhibition is -0.6%.

Regarding `Cc1ccc(C)c(-n2c(-c3ccc4c(c3)OCO4)n[nH]c2=S)c1`, the inhibition is 13.9%.

As to `Oc1c(Br)cc(Br)cc1CNc1nccs1`, the inhibition is 57% (active).

For the compound `O=C(NCCc1ccc(Cl)cc1)C1CCCN1C(=O)Nc1ccccc1` (stereo not drawn), the inhibition is 13.4%.

For `COc1ccc2c(c1)cc(C(=O)N[C@H](C(=O)N1CCC(C(=O)O)CC1)C(C)C)n2C`, the inhibition is -3.6%.

In the case of `CCOc1ccccc1C(=O)NC(C(=O)NCc1ccccc1OC)C(C)C` (stereo not drawn), the inhibition was 2.5%.

As to `COC(=O)N1C(=O)[C@](c2ccsc2)(C(C)C)N1C(=O)OC`, the inhibition was 32.8%.

With `CN(C)S(=O)(=O)c1ccc(C(=O)Nc2cc3c(cc2C(=O)O)OCCCO3)cc1`, the inhibition was 4%.

Consider `COc1ccc(N(CC(=O)N/N=C/c2ccc3c(c2)OCO3)S(=O)(=O)c2ccc(NC(C)=O)cc2)cc1`, for which the inhibition was -7.5%.

On to `COc1ccc(S(=O)(=O)N(CC(=O)N2CCN(C)CC2)c2ccc(C)cc2)cc1Br`, for which the inhibition was -9.5%.

As for `O=C(Nc1cccc(Cl)c1)c1ccc2c(c1)OCCO2`, the inhibition was -169%.

With `Cc1ccc(N2CC(C(=O)N3CCN(C(=O)c4ccco4)CC3)CC2=O)cc1` (stereo not drawn), the inhibition was 3.8%.

Take `Cc1cc(C)c2c(N)c(C(=O)NN)sc2n1`: the inhibition was 0.7%.

Turning to `O=C(O)c1cccc(CN2C(=O)S/C(=C/c3cccc([N+](=O)[O-])c3)C2=O)c1`, the inhibition was -10.3%.

Regarding `CN(C(=O)c1cnc(N2CCN(c3ncccn3)CC2)c2ccccc12)c1ccc(Cl)cc1`, the inhibition was 15.1%.

Consider `N/C(=N\OC(=O)c1cccc(Cl)c1)c1ccccn1`, for which the inhibition is -99.8%.

Consider `COc1cc(/C=C2\SC(=O)N(CC(=O)Nc3cccc(C)c3)C2=O)cc([N+](=O)[O-])c1O`, for which the inhibition was 1.5%.

For the compound `COc1ccccc1C(=O)N1CCN(c2cccc(Cl)c2)CC1`, the inhibition is 3.1%.

As for `Cc1ccc(C(=O)NNC(=O)c2ccc(NC(=O)C(C)(C)C)cc2)cc1`, the inhibition is 8.3%.

For the compound `Cc1ccccc1-c1cn(-c2ccccc2)c(=S)[nH]1`, the inhibition was -47.3%.

On to `COc1cc(NC(=O)c2ccccc2)c(OC)cc1Cl`, for which the inhibition is -0.5%.

`Cc1ccc(C(=O)Nc2ccc(CC(=O)O)cc2)o1`: the inhibition was 7.5%.

Take `O=C(Nc1ccncc1)c1c(F)c(F)c(F)c(F)c1F`: the inhibition is 8.8%.

As for `C=CCNS(=O)(=O)CC12CCC(CC1=O)C2(C)C` (stereo not drawn), the inhibition was 5.2%.

With `CCOC(=O)C1=C(c2ccccc2)O/C(=C(/C(=O)OC)C(F)(F)F)S1`, the inhibition is 5.4%.

As to `O=C(Nc1cnc2ccccc2c1)c1ccncc1`, the inhibition is -72%.

On to `NC(=O)c1ccc(NC(=O)Cc2csc(-c3ccccc3)n2)cc1`, for which the inhibition is 8%.

Turning to `O=C(N/N=C/c1ccc([N+](=O)[O-])cc1)c1cc2ccccc2o1`, the inhibition was 30.1%.

For the compound `Cc1cc(NC(=O)CN(C)S(=O)(=O)c2cccc(Cl)c2)no1`, the inhibition was 0.9%.

For the compound `CCn1cc(S(=O)(=O)Nc2cc(C(=O)OC)ccc2C)cn1`, the inhibition is 8.3%.

With `O=C1CCCN2N=C(SCC(=O)Nc3cccc(C(F)(F)F)c3)SC2=N1`, the inhibition is 58.1% (active).

As for `Cc1cc(C(=O)Nc2ccccc2C(=O)O)ccc1NC(=O)COc1cccc(C)c1C`, the inhibition is 47.7%.

For the compound `O=C(NNc1ccc(F)cc1)c1c(F)cccc1Cl`, the inhibition is -2.7%.

In the case of `O=c1c2ccccc2cnn1-c1nc2ccccc2[nH]1`, the inhibition is 87.6% (active).

Turning to `Cc1ccc2nc(C)c(CN3CCN(c4ccc([N+](=O)[O-])cc4Cl)CC3)n2c1`, the inhibition was 52.7% (active).

Turning to `Cc1cccc(Nc2nc(N)nc(CSC(=S)N3CCOCC3)n2)c1`, the inhibition is -21.1%.

`O=S(=O)(Nc1cccc(-c2cn3cccnc3n2)c1)c1ccccc1`: the inhibition is 4.2%.

`CCOc1ncccc1C(=O)N1CCN(C(c2ccccc2)c2ccccc2)CC1`: the inhibition was 43.5%.

In the case of `Cc1cc(/C=N/Nc2ccc([N+](=O)[O-])cn2)c(C)n1-c1ccccc1`, the inhibition was 8.4%.

Consider `Cc1oc(-c2ccc(Cl)cc2)nc1CN1CCCN(C(=O)c2ccco2)CC1`, for which the inhibition is 18.6%.

With `COC(=O)CNc1nc(C2CC2)nc2c1nnn2Cc1ccccc1Cl`, the inhibition is 7.3%.

For the compound `O=C(CCS(=O)(=O)c1ccccc1)N1CCN(c2cccc(C(F)(F)F)c2)CC1`, the inhibition was 11.5%.

`Cn1c(Oc2ccc(Cl)cc2)c(C=O)c2ccccc21`: the inhibition was 48.5%.

Take `CCOC(=O)C1CCN(S(=O)(=O)c2cc(C(=O)OC)n(C)c2)CC1`: the inhibition is 18.2%.

As to `O=C(NC1CCCCC1)C(c1ccc(F)cc1)N(Cc1cccs1)C(=O)CN1C(=O)c2ccccc2S1(=O)=O` (stereo not drawn), the inhibition is 13.4%.

For `COc1ccc(S(=O)(=O)N2CCN(C3CCCC(C)C3)CC2)cc1` (stereo not drawn), the inhibition is -12.3%.

For the compound `CCn1c(CNc2ccc(Cl)cc2)nnc1SCC(=O)OC1CCCCC1`, the inhibition was 4.4%.

With `COC(=O)COc1ccc(S(=O)(=O)N2CCCCC2)cc1[N+](=O)[O-]`, the inhibition is 4.8%.

Consider `COc1ccc(CC(=O)Nc2ccc3c(c2)CCC3)cc1`, for which the inhibition was 13.2%.

For `COc1ccc(-c2nc(CSCC(=O)NCc3ccco3)c(C)o2)cc1`, the inhibition is -2%.

As to `CC(=O)c1c(C)[nH]c(C(=O)OCC(=O)Nc2ccc(Cl)cc2[N+](=O)[O-])c1C`, the inhibition was 51% (active).

Consider `O=C(Nc1ccccc1)c1cccc(N2C(=O)C3C4C=CC(C5CC45)C3C2=O)c1` (stereo not drawn), for which the inhibition is 31.7%.

Turning to `O=C(OCCN=C1NS(=O)(=O)c2ccccc21)c1ccncc1`, the inhibition was -0.9%.

For `CCOC(=O)c1cccc(NC(=O)COC)c1`, the inhibition was 4.6%.

With `Cc1ccc(-c2nc(CS(=O)CC(=O)NCCCN3CCN(Cc4ccccc4)CC3)c(C)o2)cc1` (stereo not drawn), the inhibition was 28.9%.

Take `CC1C(=O)N(Cc2ccccc2)c2ccccc2N1C(=O)c1ccccc1` (stereo not drawn): the inhibition is 13.9%.

Regarding `O=C(CSc1nc2ccccc2[nH]1)Nc1cccc(S(=O)(=O)N2CCOCC2)c1`, the inhibition was 24.9%.

As for `COc1cccc(CN2C(=O)C(C)N(C(=O)c3ccccc3)c3ccccc32)c1` (stereo not drawn), the inhibition is 51% (active).

Consider `Cc1ccccc1C(=O)N1CCN(c2ccc(NC(=O)c3ccc4c(c3)OCO4)cc2)CC1`, for which the inhibition is -42.4%.

Regarding `COc1ccccc1NC(=O)CSc1n[nH]c(-c2cccnc2)n1`, the inhibition was 8.6%.

Consider `CC(C)CC(NC(=O)OC(C)(C)C)C(=O)NC(C(=O)N1CCCC1C(N)=O)C(C)C` (stereo not drawn), for which the inhibition was 4.1%.

Consider `CCc1nnc(NC(=O)c2ccc(S(=O)(=O)N3CCc4ccccc4C3)cc2)s1`, for which the inhibition is 25.4%.
